Most compounds without a hit are left out; they make up all but 5.3% or so of the library.
Lassa entry inh: blocks Lassa virus binding to or entry into cells; Potency, µM (doses to about 37.9 µM), for the others: at the top dose activity change, negative = inhibition, actives largely listed as inhibitors; Lassa virus pseudotype entry inhibition, cell reporter; hit rate 1.2% among 300,000; AID 540256; calls by dose curve; tested in HEK293 cells; also: nearly all actives have a fitted effect of over 50% in size
MARV entry inh: Marburg virus entry inhibition; Marburg virus pseudotyped entry inhibition, cell reporter; Potency, µM (series often up to 37.8 µM), inactives show at the top dose activity change, negative = inhibition, actives largely listed as inhibitors; hit rate 1.8% among 300,000; AID 540276; calls by dose curve; tested in HEK293 cells
FMDV antiviral: foot and mouth disease virus antiviral activity; FMDV antiviral cell-based qHTS; AID 1159524; Potency, µM (top dose mostly 57.9 µM), for inactives: at the top dose activity change, negative = inhibition, hits mostly inhibitors; hit rate 1.2% among 410,000; calls by dose curve; tested in HEK293T cells; also: read-out not given here; nearly all actives have a fitted effect of over 45% in size
VACV Venus inh: vaccinia inhibition (Venus reporter); Vaccinia virus Venus reporter expression, fluorescence; Potency, µM (top dose mostly 36.5 µM), for the others: top-dose activity change, negative = inhibition, most hits filed as inhibitors; hit rate 0.46% among 330,000; AID 720580; calls by dose curve; tested in A549 cells; also: nearly all actives have a fitted effect of over 30% in size
VACV mCherry inh: vaccinia inhibition (mCherry reporter) | Vaccinia virus mCherry reporter infection, fluorescence | Potency, µM (doses to about 36.5 µM), for inactives: at the top dose activity change, negative = inhibition, most hits filed as inhibitors | hit rate 0.63% among 310,000; calls by dose curve; tested in A549 cells; also: nearly all actives have a fitted effect of over 35% in size
HCV inh: blocks hepatitis C virus | Huh7.5.1 HCVcc-Cre infection, luciferase reporter, 44 h | hit rate 3.4% among 340,000 | Potency, µM (top dose mostly 41.8 µM), without a hit: at the highest dose activity change, negative = inhibition, actives largely listed as inhibitors; active = well fitted inhibition curve with a large enough effect; inconclusive = small, poorly fitted or top-dose-only effect, or another doubt; inactive = no such curve, though single readings can be large or run the other way
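Infectious HCVcc-Cre (~0.5 moi) was added to cells just after compound, with cells seeded 4 h earlier at 1,000 per well. Luciferase activity after 44 h culture reported infection; substrate was incubated 15 min at room temperature before reading.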
* = called active by the depositor; i = inactive; ? = inconclusive; . = not tested or not shown; ! = not confirmed by another sample; [ ] = remark or other dose. % is scaled to controls: 0 for no effect and ±100 for the full control effect; potency is read from the fitted curve at half-maximal effect.

SMILES	Lassa entry inh	MARV entry inh	FMDV antiviral	VACV Venus inh	VACV mCherry inh	HCV inh
Cc1ccc(-n2nc3c(N4CCC(C(=O)NC(C)c5ccccc5)CC4)nnc(C)c3c2C)cc1 (centres undefined)	-20%[46.1 µM]	.	?	-26%	-6%	.
CCOC(=O)c1c(NC(=O)COC(=O)Cn2cnc3ccccc32)sc(C)c1C	17%	-8%	-6%	?	10µM*	?
Cc1ccc(NC(=O)CSc2nc(NS(=O)(=O)c3ccccc3)cc(=O)[nH]2)cc1	5%	?	-25%	-8%	-14%	21%
COc1ccc(-n2c(-c3ccccc3)c[n+]3c2CCC3)cc1	?	?	?	-27%	-1%	10µM*
O=[N+]([O-])/N=C1\NCCN1Cc1ccc(Cl)nc1	.	.	-8%	-2%	-2%	.
Cc1nc(NCc2cnn(C)c2)sc1-c1ccn(-c2cccc(F)c2)n1	.	.	-12%	-11%	-16%	.
CCCC1=Nc2cc(C(=O)NCCCOCC)ccc2Sc2ccccc21	-41%	1.6µM*	-14%	?	-26%	?
CN(C)CCCN(C(=O)c1ccco1)c1nc2ccc(Cl)cc2s1	?	?	-17%	?	-17%	25µM*
CCOc1ccc(N(CC(=O)NC2CC3CCC2C3)S(=O)(=O)c2ccc(C)cc2)cc1 (centres undefined)	.	.	-16%	.	.	6.3µM*
CCN(CC)c1ccc(/C=N/Nc2nc3ccccc3[nH]2)cc1	8.2µM*	8.2µM*	-44%	.	.	13µM*
CCn1c2ccccc2c2cc(/C=N/n3c(C)nnc3C)ccc21	?	?	.	-13%	-17%	3.5µM*
COc1cc([C@H]2C(C(=O)c3cccs3)=C(O)C(=O)N2c2cc(C)on2)ccc1O	.	11%[46.1 µM]	.	.	.	.
COc1ccc(OC)c2sc(NC(=O)C3CC3)nc12	.	.	-18%	1%	-29%	?
CC1N=C2C(=O)OC3C=CC=CC3=C2N1c1ccccc1 (centres undefined)	.	4%	.	.	.	.
COc1ccc(NC(=O)CN2C(=O)NC3(CCCCCC3)C2=O)cc1Cl	?	?	-12%	-17%	0%	25µM*
O=C(COC(=O)Cc1c[nH]c2ccccc12)Nc1c(Cl)cccc1C(F)(F)F	13%	8%[46.1 µM]	-14%	-6%	-8%	-10%
O=[N+]([O-])c1ccc(N/N=C/c2sc(N3CCOCC3)nc2-c2ccccc2)c(S(=O)(=O)Nc2ccccc2Cl)c1	.	.	?	?	?	3.5µM*
CCOC(=O)c1cc2c(C)n(-c3ccc(OCC)cc3)c(C)c2ccc1=O	?	?	40µM*	-23%	?	?
O=C(OC(C(=O)N1CCOCC1)c1ccccc1)c1c2c(nc3ccccc13)CCCC2 (centres undefined)	.	.	.	9%	38%	.
NC(C(=O)O)c1cc(O)c(Cl)c(O)c1 (centres undefined)	.	.	1%	-1%	i	.
O=c1nc(N/N=C/c2c[nH]c3ccccc23)cn[nH]1	?	8.9µM*	8%	-17%	-27%	3%
CC(=O)[C@@]1(O)CC[C@H]2[C@@H]3CCC4=CC(=O)CC[C@]4(C)[C@H]3CC[C@@]21C	21µM*!	18%	?	-15%	i	0%[8.37 µM]
COc1ccc(C2=NN(CC(=O)NCCc3ccccc3)C(=O)CC2)cc1	0%[46.1 µM]	.	5%	-7%	-6%	.
CC(C)C1=Nc2nc(N)nn2C(=O)C1	.	4%	.	.	.	.
COc1cccc(Cl)c1NC(=O)N1CCN(c2ccnc3cc(Cl)ccc23)CC1	.	.	-24%	.	.	?
SMILES	Lassa entry inh	MARV entry inh	FMDV antiviral	VACV Venus inh	VACV mCherry inh	HCV inh
CCc1ccccc1NC(=O)c1ccc(CN2CCC(Cc3ccccc3)CC2)cc1	?	?	-15%	?	.	13µM*
CCCCNC(=S)N1CCN(c2nc3ccccc3s2)CC1	.	.	-22%	.	.	?
COC(=O)C1CCN(Cc2ccc3c(c2)CN(C(=O)c2cc(C)on2)CCO3)CC1	.	.	-2%	-9%	-17%	.
CN(C)CCCNS(=O)(=O)c1ccc(N2CCC(c3ccc(Cl)cc3)=N2)cc1	.	.	.	.	.	4µM*
CCn1c(/C=C/N(C(C)=O)c2ccccc2)[n+](CCCS(=O)(=O)[O-])c2cc(Cl)c(Cl)cc21	3%[46.1 µM]	6%[46.1 µM]	5%	-8%	i	15%
O=C(NCc1ccccn1)c1cnn(-c2nccc(-c3cccs3)n2)c1C1CC1	.	.	-5%	-25%	i	.
Cc1nn(-c2ccccc2)c(N2CCCC2)c1/C=N/NC(=O)c1cc2ccccc2cc1O	5%	-7%	40µM*	-15%	-30%	?
Clc1ccc2c(c1)C(c1ccccc1Cl)=NCc1nnc(Br)n1-2	-18%	?	-19%	?	13µM*	0%
Cc1ccc2nc(-c3cccc(SC4CCCCC4)c3)c(NCc3ccccc3)n2c1	.	.	25µM*	?	-34%	?
CCc1ccc(-c2cc(C)no2)cc1S(=O)(=O)N1CCCN(Cc2ccc(F)cc2)C1	.	.	3%	.	.	10µM*
O=C(Cc1c(F)cccc1Cl)Nc1ccccc1-c1ccccc1	-29%[46.1 µM]	?	16%	-15%	i	-2%
C[C@H]1C=CCC(=O)N[C@@H](c2ccc3ccccc3c2)[C@@H](C)C=CCC(=O)N[C@@H]1c1ccc2ccccc2c1	.	20%[14.2 µM]	.	.	.	.
CCOC(=O)c1ccc(NC(=O)C2CCCN(c3ccc(Sc4ccc(C)cc4)nn3)C2)cc1 (centres undefined)	6.3µM*	?	11%	-19%	-20%	.
CCC1CN(C(=O)N2CCC(C(=O)NCCc3ccc(OC)cc3OC)CC2)c2ccccc2O1 (centres undefined)	.	.	?	.	.	13µM*
O=C(CBr)c1ccc(Oc2ccc(C(=O)C[n+]3cccc(Br)c3)cc2)cc1	.	.	.	8%	50%	.
Cn1c(-c2ccccc2)c(CCO)c2ccccc21	3%	?	-16%	.	.	-25%
CCCCNC(=O)c1cnn2c(C)c(Cc3c(C)cc(C)cc3C)c(C)nc12	?	.	16µM*	?	-15%	.
N#Cc1c(Br)n(C2OC(CO)C(O)C2O)c2ncnc(N)c12 (centres undefined)	?	?	8%	13µM*	?	?
Cc1nc2ccccc2nc1/C=C/c1ccc(N(C)C)cc1	.	.	.	20%	-11%	.
Cc1ccc(/C=C/C(=O)c2nc3ccccc3[nH]2)cc1	0%	?	-19%	.	.	?
CCc1nn2c(=O)cc(COC(=O)c3ccc(NC(=O)COc4ccccc4C)cc3)nc2s1	7%[46.1 µM]	.	6%	0%	-8%	.
Cc1ccc(C(=O)NCC(=O)OCC(=O)NC2CCS(=O)(=O)C2)cc1C (centres undefined)	14%	?	-13%	1%	i	-4%
c1ccc(-c2nc3ccccn3c2NCc2ccc3c(c2)OCO3)cc1	0%	28%	-17%	-9%	-11%	-20%
O=S1(=O)CCOC[C@H](c2ccccc2)N1Cc1ccc(F)cc1	.	.	.	-21%	-26%	.
